Results on 16 compounds are retold here after PubChem BioAssay (NCI).

Some test systems named below: T-47D breast; BT-549 breast; MDA-MB-435 melanoma; SW-620 colon; MCF7 breast; HCT-116 colon; HCC-2998 colon; KM12 colon.
What all share (assay): NCI-60 one-dose screen, 48 h (100 = growth as untreated, 0 = no growth, -100 = all killed)
Common to all, as to settings: 10 µM unless noted

About 83,000 compounds went through this panel and 20% of them were active in at least one assay; those are over-represented in the sample as a whole.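 Note: values are percent growth. 100 is the growth of untreated cells, values between 100 and 0 indicate rising inhibition; between -100 and 0 indicates cell death.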 Values without a mark were called inactive. The source made the active and inactive calls. How the source made its calls: active means growth percent below 10; inactive means the rest.

For the compound `COc1cccc(-c2nn(-c3ccccc3)cc2-c2ccnc(NCCCNC(=O)c3ccc(F)cc3)c2)c1`, the growth with T-47D breast is -0.248% (active); in the assay with BT-549 breast it was 29.8%; in the assay with MDA-MB-435 melanoma, -16.7% (active); with SW-620 colon it was 33%; in the assay with MCF7 breast, 18.6%; in the assay on HCT-116 colon, 13.1%. Besides, the growth in the assay on HCC-2998 colon is 40.2%; in the assay on KM12 colon, 18.7%.
As for `CN(C)c1ccc(-c2cc(-c3ccc(Nc4nc(Nc5ccc(Cl)cc5)nc(Nc5ccc(Cl)cc5)n4)cc3)no2)cc1`, the growth with T-47D breast was -4.43% (active); in the assay with BT-549 breast it was 58.2%; in the assay with MDA-MB-435 melanoma it was 9.44% (active); with SW-620 colon it was 53.6%; in the assay on MCF7 breast it was 13.4%; with HCT-116 colon, 31.3%. Besides, the growth was -5.58% (active) in the assay with HCC-2998 colon and 28.5% with KM12 colon.
With `N#Cc1c(-c2cccc(Cl)c2)cc(-c2cccc(Cl)c2)[nH]c1=O`, the growth is 79.2% with T-47D breast; 52.4% in the assay on BT-549 breast; 0.951% (active) in the assay with MDA-MB-435 melanoma; 50.2% in the assay with SW-620 colon; 53.8% in the assay with MCF7 breast; 67.1% in the assay on HCT-116 colon. In addition, the figures for the growth in the assay with HCC-2998 colon and in the assay on KM12 colon were 82.6% and 56.1%, respectively.
As for `COC(=O)[C@]12CC[C@@H](C)[C@H](C)[C@@H]1C1=CC[C@@H]3[C@@]4(C)C(C=O)=C[C@@](C)(COS(C)(=O)=O)C4[C@H](O)C[C@@]3(C)[C@]1(C)CC2` (stereo partly drawn), the growth in the assay on T-47D breast was -29.4% (active); in the assay on BT-549 breast it was -49.6% (active); with MDA-MB-435 melanoma, -21.5% (active); with SW-620 colon it was -51.4% (active); in the assay on MCF7 breast it was -16% (active); in the assay with HCT-116 colon, -85.3% (active). The growth in the assay on HCC-2998 colon is -85% (active); in the assay on KM12 colon it was -75.4% (active).
With `CN(C)CCNc1nc2ccccc2c2c1c1c(n2Cc2ccccc2)-c2ccccc2C1=O`, the growth in the assay on T-47D breast is -41.2% (active); with BT-549 breast, -86.8% (active); in the assay on MDA-MB-435 melanoma it was -65.1% (active); with SW-620 colon, -92.8% (active); with MCF7 breast, -93.2% (active); in the assay with HCT-116 colon, -78.2% (active). Moreover, the growth with HCC-2998 colon was -91.3% (active); with KM12 colon, -74.6% (active).
`O=C(Nc1ccc(Cl)cc1)Nc1ccc(Cl)c(C(F)(F)F)c1`: the growth in the assay on T-47D breast was -5.38% (active); in the assay on BT-549 breast it was 14.4%; with MDA-MB-435 melanoma, -5.12% (active); in the assay on SW-620 colon, 5.74% (active); with MCF7 breast, 9.91% (active); with HCT-116 colon it was 2.77% (active). Moreover, the growth was -34.8% (active) in the assay on HCC-2998 colon and 3% (active) with KM12 colon.
For `COC(=O)c1c2c(c(C)[n+]([O-])c1C)C(=O)C(NCc1ccc(F)c(Cl)c1)=CC2=O`, the growth is -5.44% (active) in the assay on T-47D breast; 43.7% in the assay with BT-549 breast; -82.4% (active) with MDA-MB-435 melanoma; 5.47% (active) in the assay on SW-620 colon; -32.8% (active) in the assay with MCF7 breast; 0.429% (active) in the assay with HCT-116 colon. The growth was 13.3% in the assay on HCC-2998 colon and 11.5% with KM12 colon.
With `N=C(N)c1ccc(-c2ccc(-c3cncc4ccccc34)s2)s1`, the growth with T-47D breast was -58.3% (active); in the assay on BT-549 breast, 36.9%; in the assay on MDA-MB-435 melanoma, -91.2% (active); with SW-620 colon, -68.4% (active); in the assay with MCF7 breast it was -68.7% (active); with HCT-116 colon, -84.4% (active). Besides, the values for the growth with HCC-2998 colon and in the assay with KM12 colon were -78.3% (active) and -78.8% (active), respectively.
For the compound `O=C1CC(N2C(=O)/C(=C/C(Cl)=C\c3ccc([N+](=O)[O-])cc3)SC2=S)C(=O)N1c1ccc(O)cc1` (stereo not drawn), the growth in the assay with T-47D breast is 17.2%; in the assay with BT-549 breast, -17.3% (active); with MDA-MB-435 melanoma, -12% (active); in the assay with SW-620 colon it was 0.226% (active); in the assay on MCF7 breast it was -11.6% (active); with HCT-116 colon, -31.2% (active). Also, the figures for the growth with HCC-2998 colon and with KM12 colon were -81.6% (active) and -72.4% (active), respectively.
As to `COc1ccc2c(c1)C(=O)/C(=C/c1ccc(OCC(=O)Nc3nccs3)cc1)O2`, the growth with T-47D breast was 75.2%; in the assay with BT-549 breast, -84.2% (active); in the assay on MDA-MB-435 melanoma it was 92.5%; in the assay with SW-620 colon it was -24% (active); in the assay on MCF7 breast it was 59.8%; in the assay on HCT-116 colon, 15.6%. Moreover, the growth is 113% in the assay with HCC-2998 colon and 21.3% in the assay on KM12 colon.
As to `CC/C=C\C[C@H](O)C/C=C1/C(=O)C=C[C@@H]1C/C=C\CCCC(=O)OC`, the growth in the assay with T-47D breast was -0.483% (active); in the assay with BT-549 breast it was -20.6% (active); in the assay on MDA-MB-435 melanoma, 4.45% (active); in the assay on SW-620 colon, -44.4% (active); in the assay with MCF7 breast, 4.43% (active); in the assay on HCT-116 colon, -56.5% (active). Also, the growth with HCC-2998 colon is -78.4% (active); in the assay on KM12 colon, -54.3% (active).
As for `O=C1/C(=C/c2ccccc2)CCc2nc3ccccc3c(/C=C/c3ccc(Cl)cc3)c21`, the growth in the assay on T-47D breast is 54%; in the assay with BT-549 breast it was 104%; in the assay with MDA-MB-435 melanoma, 95.6%; with SW-620 colon, 103%; in the assay with MCF7 breast it was 51.8%; in the assay with HCT-116 colon, 57.7%. Besides, the growth in the assay with HCC-2998 colon is 93.5%; in the assay on KM12 colon it was 91.4%.
Turning to `CC(=O)n1c(-c2ccc(Cl)cc2)nc2c(c1=O)C(c1ccc(Cl)cc1)c1sc3c(Cl)cccc3c1O2` (stereo not drawn), the growth in the assay on T-47D breast is -2.51% (active); with BT-549 breast, -7.92% (active); in the assay with MDA-MB-435 melanoma it was -19.6% (active); in the assay on SW-620 colon, -11.1% (active); with MCF7 breast it was 5.59% (active); with HCT-116 colon it was -45.9% (active). The growth in the assay on HCC-2998 colon was -45.4% (active); in the assay with KM12 colon it was -17.4% (active).
As to `COc1ccc2cc(-c3cc(OC)c(OC)c(OC)c3)c(=O)oc2c1`, the growth in the assay on T-47D breast is 56.5%; in the assay with BT-549 breast it was 50.1%; with MDA-MB-435 melanoma, 7.5% (active); in the assay with SW-620 colon, 44.3%; in the assay on MCF7 breast, 37.5%; with HCT-116 colon, 46.9%. The growth in the assay with HCC-2998 colon was 86.6%; in the assay with KM12 colon it was 65.8%.
For `COc1cc(/C=C2\C(=O)ON=C2C)cc(OC)c1OC`, the growth was 97.9% in the assay on T-47D breast; 112% in the assay with BT-549 breast; 102% with MDA-MB-435 melanoma; 97.7% in the assay on SW-620 colon; 97% with MCF7 breast; 104% in the assay on HCT-116 colon. Besides, the growth in the assay with HCC-2998 colon was 94.5%; in the assay on KM12 colon it was 100%.
Consider `C[n+]1cccc(CC(=O)NO)c1`, for which the growth in the assay with T-47D breast is 79%; in the assay with BT-549 breast, 103%; in the assay on MDA-MB-435 melanoma, 107%; in the assay with SW-620 colon it was 105%; with MCF7 breast it was 96.4%; in the assay on HCT-116 colon, 104%. In addition, the growth in the assay on HCC-2998 colon is 110%; in the assay on KM12 colon, 107%.
